# In ChEMBL document CHEMBL1201862, “PubChem BioAssay data set” (2004):
# The whole screen tested about 57,000 sequences, of which about 3,500 (6.1%) were called active. Rule as the data show it: active = GI50 up to about 1.1 µM and inactive = higher. For the sample, actives were picked, then their nearest neighbours and some sequences at random. Results with a measured potency or affinity are listed apart.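 Exposure lasted 48 hours, with cells grown in 96-well plates and compounds tested at five concentrations. GI50: concentration for 50% inhibition of growth.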
# Test system: 786-0
# Experiment: NCI tumour cell line growth inhibition, 48 h
row,Substance,GI50
1,"[Bis(aminomethyl)tetramethylenesilane]dichloropaltinum(II), CHEMBL2146205",5780 nM
2,"[Bis(aminomethyl)diethylsilane]tetrachloroplatinum(IV), CHEMBL2146203",2180 nM
3,"[Bis(aminomethyl)tetramethylenesilane]tetrachloropaltinum(IV), CHEMBL2146189",3100 nM
4,"[Bis(aminomethyl)ethylmethylsilane]tetrachloroplatinum(IV), CHEMBL2146192",1340 nM
5,"CISPLATIN, CHEMBL11359",1100 nM
6,"[Bis(aminomethyl)dimethylsilane]dichloroplatinum (II), CHEMBL2146201",6140 nM
7,"[Bis(aminomethyl)pentamethylenesilane]tetrachloropaltinum(IV), CHEMBL2146204",1220 nM
8,"[Bis(aminomethyl)pentamethylenesilane]dichloropaltinum(II), CHEMBL2146202",916 nM
9,"[Bis(aminomethyl)dimethylsilane]tetrachloroplatinum(IV), CHEMBL2146190",2120 nM
10,"mu-(1,7-nanodiamine-N,N')bis-(cis-aminedichloroplatimum (II)), CHEMBL2146215",8730 nM
11,"cis-Bis[[(trimethylsilyl)methyl]amino]tetrachloroplatinum(IV), CHEMBL2146191",5710 nM
